Reference: article PMC7862700, “An all-to-all approach to the identification of sequence-specific readers for epigenetic DNA modifications on cytosine”

Tests used:
Assay in all cases: DAPPL (digital affinity profiling via proximity ligation, sequencing); 10 mM Tris-HCl pH 7.5, 50 mM NaCl, 1 mM DTT, 4% glycerol, room temperature, 30 min; GST-TFs on glutathione beads, 16-mer random dsDNA library, 0.1% formaldehyde crosslink after washing; high values mean tight binding
Conditions in all cases: protein: recombinant; tags: N-terminal GST; dsDNA, one strand shown
FLI1 = molecular target: T1, FLI1 (Homo sapiens, UniProt Q01543 1-452)
T1 sequence: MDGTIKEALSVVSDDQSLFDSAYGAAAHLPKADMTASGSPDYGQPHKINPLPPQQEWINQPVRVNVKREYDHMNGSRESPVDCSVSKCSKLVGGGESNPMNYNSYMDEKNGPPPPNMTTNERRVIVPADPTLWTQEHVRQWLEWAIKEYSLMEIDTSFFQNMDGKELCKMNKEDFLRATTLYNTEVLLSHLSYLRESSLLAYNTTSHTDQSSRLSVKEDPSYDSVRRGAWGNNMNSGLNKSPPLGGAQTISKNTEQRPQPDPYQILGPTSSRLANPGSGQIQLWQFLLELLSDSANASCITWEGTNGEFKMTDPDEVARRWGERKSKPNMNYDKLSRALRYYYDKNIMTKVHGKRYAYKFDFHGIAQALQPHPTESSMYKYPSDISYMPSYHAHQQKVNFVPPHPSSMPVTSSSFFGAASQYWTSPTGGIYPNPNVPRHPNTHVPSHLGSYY
Outline: (§1)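 Sequencing on an Illumina NextSeq500 followed washing, crosslinking with 0.1% formaldehyde, proximity ligation (BsaI/T4 ligase, 1 h, 37 °C) and PCR amplification of pools that had been incubated for 30 min at room temperature with 200 nmole of a random double-stranded 16-mer DNA library in Tris/NaCl/DTT/glycerol buffer. Each pool held DNA-barcoded human transcription factors, expressed in yeast as GST fusions and captured on glutathione beads, plus a tag-only sample. Binding signal is a hexamer's read frequency for a factor divided by its frequency in the tag-only sample.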

ELK1 = molecular target: T2, ELK1 (Homo sapiens, UniProt P19419 1-428)
T2 sequence: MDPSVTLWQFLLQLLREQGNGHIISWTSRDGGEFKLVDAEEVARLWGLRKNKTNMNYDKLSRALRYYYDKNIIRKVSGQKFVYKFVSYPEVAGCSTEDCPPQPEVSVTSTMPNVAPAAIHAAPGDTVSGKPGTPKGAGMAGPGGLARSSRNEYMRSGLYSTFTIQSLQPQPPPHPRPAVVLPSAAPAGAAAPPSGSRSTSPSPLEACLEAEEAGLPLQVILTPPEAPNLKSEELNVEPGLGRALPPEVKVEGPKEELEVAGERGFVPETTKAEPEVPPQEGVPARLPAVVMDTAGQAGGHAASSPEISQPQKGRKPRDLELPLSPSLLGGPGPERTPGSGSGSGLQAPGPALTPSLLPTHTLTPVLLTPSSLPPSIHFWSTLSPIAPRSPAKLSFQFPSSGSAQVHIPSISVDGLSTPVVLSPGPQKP
Outline: as §1

GABPA = molecular target: T3, GABPA (Homo sapiens, UniProt Q06546 1-454)
T3 sequence: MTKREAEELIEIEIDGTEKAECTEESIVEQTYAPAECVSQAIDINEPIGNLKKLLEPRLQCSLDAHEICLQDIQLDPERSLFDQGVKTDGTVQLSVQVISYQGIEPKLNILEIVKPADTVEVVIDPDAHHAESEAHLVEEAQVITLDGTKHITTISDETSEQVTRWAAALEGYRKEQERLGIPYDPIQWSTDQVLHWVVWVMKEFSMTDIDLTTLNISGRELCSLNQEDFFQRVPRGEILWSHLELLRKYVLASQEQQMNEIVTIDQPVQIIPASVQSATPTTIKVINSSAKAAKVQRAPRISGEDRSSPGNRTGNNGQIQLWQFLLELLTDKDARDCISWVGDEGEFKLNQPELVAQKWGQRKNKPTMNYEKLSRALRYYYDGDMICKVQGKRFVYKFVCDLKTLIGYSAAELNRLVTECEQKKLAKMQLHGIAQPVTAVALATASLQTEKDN
Outline: as §1

ERG = molecular target: T4, ERG (Homo sapiens, UniProt P11308 1-479)
T4 sequence: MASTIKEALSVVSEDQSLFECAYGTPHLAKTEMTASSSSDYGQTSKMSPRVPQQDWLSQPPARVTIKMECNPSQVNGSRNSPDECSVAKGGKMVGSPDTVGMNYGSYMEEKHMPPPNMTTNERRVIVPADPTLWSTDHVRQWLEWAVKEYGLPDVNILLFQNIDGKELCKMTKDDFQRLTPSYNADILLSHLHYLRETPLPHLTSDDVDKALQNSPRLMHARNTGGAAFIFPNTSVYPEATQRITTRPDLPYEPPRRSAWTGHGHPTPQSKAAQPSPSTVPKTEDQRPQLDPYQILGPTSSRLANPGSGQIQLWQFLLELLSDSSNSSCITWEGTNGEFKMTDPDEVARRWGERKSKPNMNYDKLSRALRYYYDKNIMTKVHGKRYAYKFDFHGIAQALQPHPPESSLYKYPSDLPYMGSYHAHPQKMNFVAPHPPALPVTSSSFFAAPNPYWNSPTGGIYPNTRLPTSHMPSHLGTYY
Outline: as §1

ELF1 = ELF1 (Homo sapiens, UniProt P32519 1-619)
Outline: as §1

EHF = molecular target: T5, EHF (Homo sapiens, UniProt Q9NZC4 1-300)
T5 sequence: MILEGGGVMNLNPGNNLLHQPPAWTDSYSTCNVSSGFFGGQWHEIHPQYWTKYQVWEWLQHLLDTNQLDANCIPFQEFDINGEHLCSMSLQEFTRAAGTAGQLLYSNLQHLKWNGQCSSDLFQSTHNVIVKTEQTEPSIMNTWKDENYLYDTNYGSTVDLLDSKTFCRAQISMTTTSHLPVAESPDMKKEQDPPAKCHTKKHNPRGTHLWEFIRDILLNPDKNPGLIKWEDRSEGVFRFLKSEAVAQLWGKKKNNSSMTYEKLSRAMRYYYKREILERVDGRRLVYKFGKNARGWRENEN
Outline: as §1

SPI1 = SPI1 (Homo sapiens, UniProt P17947 1-270)
Outline: as §1

SPIB = SPIB (Homo sapiens, UniProt Q01892 1-262)
Outline: as §1

ELK3 = molecular target: T6, ELK3 (Homo sapiens, UniProt P41970 1-407)
T6 sequence: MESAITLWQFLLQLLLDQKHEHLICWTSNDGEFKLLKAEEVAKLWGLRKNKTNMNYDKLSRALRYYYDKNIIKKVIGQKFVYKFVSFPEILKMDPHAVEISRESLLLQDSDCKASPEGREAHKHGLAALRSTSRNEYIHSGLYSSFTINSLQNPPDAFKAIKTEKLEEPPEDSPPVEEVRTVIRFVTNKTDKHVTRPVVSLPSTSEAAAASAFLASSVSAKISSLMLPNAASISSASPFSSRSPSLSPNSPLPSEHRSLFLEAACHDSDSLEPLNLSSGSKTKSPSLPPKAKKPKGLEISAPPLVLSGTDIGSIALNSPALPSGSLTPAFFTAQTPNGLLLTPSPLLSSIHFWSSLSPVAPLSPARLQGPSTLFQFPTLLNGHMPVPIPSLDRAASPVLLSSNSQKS
Outline: as §1

Sequence of ELF1 (P32519 whole entry): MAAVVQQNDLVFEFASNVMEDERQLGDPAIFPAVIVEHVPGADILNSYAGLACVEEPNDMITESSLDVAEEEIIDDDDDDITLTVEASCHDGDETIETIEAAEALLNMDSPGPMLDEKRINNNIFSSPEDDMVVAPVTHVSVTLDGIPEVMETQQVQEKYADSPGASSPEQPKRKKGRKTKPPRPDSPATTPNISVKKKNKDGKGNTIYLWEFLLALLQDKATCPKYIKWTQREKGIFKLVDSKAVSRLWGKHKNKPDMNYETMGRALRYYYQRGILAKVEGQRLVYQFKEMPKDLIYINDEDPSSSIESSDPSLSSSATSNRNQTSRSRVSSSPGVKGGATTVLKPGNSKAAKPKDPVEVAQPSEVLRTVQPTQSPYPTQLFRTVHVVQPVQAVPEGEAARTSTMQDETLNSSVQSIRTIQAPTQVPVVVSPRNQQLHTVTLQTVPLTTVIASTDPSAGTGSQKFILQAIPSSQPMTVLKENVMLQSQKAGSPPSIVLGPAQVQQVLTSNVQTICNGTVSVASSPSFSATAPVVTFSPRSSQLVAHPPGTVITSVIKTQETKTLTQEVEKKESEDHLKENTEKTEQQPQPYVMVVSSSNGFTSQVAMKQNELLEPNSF
Sequence of SPIB (Q01892 whole entry): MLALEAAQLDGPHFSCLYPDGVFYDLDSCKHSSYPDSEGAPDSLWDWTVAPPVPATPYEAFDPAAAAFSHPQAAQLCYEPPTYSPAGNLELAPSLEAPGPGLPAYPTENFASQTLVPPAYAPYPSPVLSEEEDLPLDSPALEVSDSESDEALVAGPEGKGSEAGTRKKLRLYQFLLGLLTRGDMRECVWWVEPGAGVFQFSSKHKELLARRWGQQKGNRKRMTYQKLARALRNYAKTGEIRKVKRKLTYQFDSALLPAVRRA

ATGCCT
binding signal (FLI1): 1.38 fold enrichment (6-mer frequency, TF over GST control) | binding signal (ELK1): 1.4 fold enrichment (6-mer frequency, TF over GST control) | binding signal (GABPA): 1.52 fold enrichment (6-mer frequency, TF over GST control) | binding signal (ERG): 1.48 fold enrichment (6-mer frequency, TF over GST control) | binding signal (ELF1): 1.35 fold enrichment (6-mer frequency, TF over GST control) | binding signal (EHF): 1.42 fold enrichment (6-mer frequency, TF over GST control) | binding signal (SPI1): 1.32 fold enrichment (6-mer frequency, TF over GST control) | binding signal (SPIB): 1.45 fold enrichment (6-mer frequency, TF over GST control) | binding signal (ELK3): 1.22 fold enrichment (6-mer frequency, TF over GST control)
